Assay outcomes (PubChem)
MITF inh – MITF inhibitors, primary screen, biochemical, AlphaScreen, human. Microphthalmia-associated transcription factor (Homo sapiens), O75030. AlphaScreen MITF homodimerization, bead proximity signal. inhibition, % at 2.6 µM. 650,000 tested, 0.91% active. AID 1259374, 2018; in the data active = inhibition above about 50%;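 also: 0% = vehicle wells with protein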
TEAD-YAP inh – TEAD-YAP interaction inhibition, primary screen, TEAD-YAP interaction inhibitor project, luminescence, HEK-TIYL cells | TEAD-Gal4/YAP UAS-luciferase luminescence | inhibition, % at 9.12 µM | 640,000 tested, 1.4% active | AID 1259422, 2018; in the data active = inhibition above about 32%;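 also: 0% = median of test compound wells and 100% = reference inhibitor wells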
FBW7 activator – FBW7 E3 ligase activators, primary screen, biochemical, AlphaScreen, human | F-box/WD repeat-containing protein 7 (Homo sapiens), Q969H0 | AlphaScreen FBW7–phospho-cyclin E peptide binding, activator screen | normalized activity (activation), % at 26.1 µM | 650,000 tested, 0.13% active | AID 1259310, 2017; in the data active = normalized activity above about 1.9%;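 also: purified mutant Fbw7 with reduced substrate affinity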
GPR151 ag – activators of human GPR151, primary screen, cell-based, PathHunter beta-arrestin, luminescence; AID 1508602, 2020; activation, % at 11.2 µM; PathHunter beta-arrestin GPR151 cells; 650,000 tested, 1% active; G-protein coupled receptor 151 (Homo sapiens), Q8TDV0; in the data active = activation above about 4.9%;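 also: 0% = median of compound wells and 100% = cells with positive control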
Target sequence (Q8TDV0 whole entry, looked up): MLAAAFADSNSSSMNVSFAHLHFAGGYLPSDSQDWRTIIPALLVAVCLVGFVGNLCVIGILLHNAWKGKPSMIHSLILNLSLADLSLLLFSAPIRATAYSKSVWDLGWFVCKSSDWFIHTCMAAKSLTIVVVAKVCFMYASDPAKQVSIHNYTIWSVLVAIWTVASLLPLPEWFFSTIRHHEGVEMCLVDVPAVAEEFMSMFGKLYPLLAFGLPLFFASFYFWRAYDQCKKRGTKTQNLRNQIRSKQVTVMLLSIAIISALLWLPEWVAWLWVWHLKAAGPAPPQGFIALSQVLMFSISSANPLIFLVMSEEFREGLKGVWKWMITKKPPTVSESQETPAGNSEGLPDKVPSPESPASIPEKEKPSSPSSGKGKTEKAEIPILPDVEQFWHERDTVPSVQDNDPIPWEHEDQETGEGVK
MITF confirm – MITF inhibitors, retest of hits, confirmation, biochemical, AlphaScreen, triplicate. shares compounds with MITF inh. AlphaScreen MITF homodimerization, biotin/His-MITF beads. inhibition, % at 2.6 µM. 4,700 tested, 16% active. AID 1259372, 2018;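 active = inhibition above a cutoff derived from the DMSO control wells, cut at about 28% in these data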;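 also: 0% = MITF dimer wells with DMSO only; inhibitors lower the bead chemiluminescence by keeping MITF from dimerizing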
AlphaScreen DR – AlphaScreen optical interference compounds, dose response, counter-screen, biochemical, HTS; IC50, µM; AlphaScreen optical interference counterscreen, cell-free; 480 tested, 6% active; AID 1259373, 2018; shares compounds with MITF inh; call rule not given here
AS interf ctr – AlphaScreen optical interference compounds, counter-screen for MITF inhibitor project, biochemical, triplicate; shares compounds with MITF inh; LysRS AlphaScreen counterscreen, signal interference; inhibition, % at 2.6 µM; 4,700 tested, 7.6% active; AID 1259376, 2018;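 active = inhibition above a cutoff derived from the DMSO control wells, cut at about 30% in these data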
An asterisk follows results filed as active; · = no result shown. A selection: hits, their analogues and other compounds. The true share with any hit is near 3.5%.

SMILES | MITF inh | TEAD-YAP inh | FBW7 activator | GPR151 ag | MITF confirm | AS interf ctr | others
Cc1ccc(OCC(=O)c2ccc(O)cc2O)cc1 | 2 | -4 | 0 | -7 | · | ·
COc1ccc(CN2CCN(S(=O)(=O)c3ccc([N+](=O)[O-])cc3)CC2)cc1OCc1ccccc1 | 52* | 30 | 0 | 1 | 14 | 23
Clc1ccccc1CN1CCN(c2ccccn2)CC1 | 47 | 1 | 0 | -1 | · | ·
COc1ccc(CN2CCN(Cc3ccccc3[N+](=O)[O-])CC2)c(OC)c1 | 52* | -4 | 0 | -1 | 5 | 12
Cc1c(NC(=S)NC(=O)/C=C/c2ccco2)cccc1C(=O)O | 67* | 0 | 0 | 1 | 60* | 23 | AlphaScreen DR=>6.5
COc1ccc(CCNC(CC(=O)Nc2ccc(Oc3ccccc3)cc2)C(=O)O)cc1 (configuration not stated) | 2 | -4 | 1 | -1 | · | ·
COc1cc(C(C)=O)ccc1OCCOCCN1CCN(Cc2ccccc2)CC1 | 87* | 6 | 0 | 3 | 5 | 12
Cc1cc(NC(=O)CNCC2CCCO2)no1 (configuration not stated) | 54* | 8 | 0 | 0 | -2 | 7
Cc1c(C(=O)NC(C)C)sc2ncn(CC(=O)N3CCCCC3C)c(=O)c12 (configuration not stated) | 7 | 0 | 0 | 0 | · | ·
COc1cc(/C=N/NC(=O)COc2ccc(C)c(C)c2)ccc1O | 16 | 1 | 0 | -1 | · | ·
CSc1ccc(CN2CCN(S(=O)(=O)Cc3ccccc3)CC2)cc1 | 72* | 14 | 0 | 0 | 10 | 13
CN(C)CC(C)(C)CNC(=O)C1CCN(Cc2cccc(Br)c2)CC1 | 58* | 12 | 1 | 0 | -3 | -2
CN(C)c1cccc(Nc2nc(N)c3ncn(-c4ccsc4)c3n2)c1 | 9 | 10 | 0 | -1 | · | ·
COc1cc(C2CC(=O)c3c(ccc4ccccc34)N2)ccc1OCc1ccccc1 (configuration not stated) | 18 | -15 | 0 | 0 | · | ·
CCOC(=O)C1CCN(C(=O)c2c(-c3ccccc3Cl)noc2C)CC1 | 7 | 0 | 1 | 0 | · | ·
CS(=O)(=O)N(CC(=O)Nc1c(F)cccc1F)c1ccc(Oc2ccccc2)cc1 | 60* | -4 | 0 | 0 | 10 | 17
O=C1C(=C2C=CN(CCc3ccccc3)C=C2)C(=O)c2ccccc21 | -7 | -65 | 0 | -1 | · | ·
CCCC(=O)Nc1ccc2c(c1)C(=O)N(C1CCCCC1)C2=O | 58* | 11 | 0 | -1 | -5 | -8
Cc1cc(C)c2sc(NC(=O)c3cc4ccccc4o3)nc2n1 | 8 | -46 | 0 | -2 | · | ·
COc1ccccc1NCC(=O)N/N=C/c1ccccc1O | 11 | 1 | 0 | 0 | · | ·
O=S(=O)(/C=C/c1ccccc1)N1CCN(CC(O)COc2ccccc2F)CC1 (configuration not stated) | 60* | 2 | 0 | -1 | 2 | 8
Cc1oc(-c2ccc(Cl)cc2)nc1CSCC(=O)NC1CC1 | 3 | -1 | -1 | 1 | · | ·
COc1ccc(/C=C2\N=C(c3cccs3)OC2=O)c(OC)c1OC | 3 | -3 | 0 | -1 | · | ·
CCCC(=O)Nc1ccccc1C1(C)CC1 | 59* | 3 | 0 | -1 | -3 | -17
C=CCn1c(NC(C)=O)c(C#N)c2nc3ccccc3nc21 | 2 | 9 | 0 | 3 | · | ·
SMILES | MITF inh | TEAD-YAP inh | FBW7 activator | GPR151 ag | MITF confirm | AS interf ctr | others
CCOC(=O)c1c(-c2ccc(OC)c(OC)c2)csc1NC(=O)CCN1CCN(C)CC1 | 81* | 5 | 0 | -1 | -5 | 3
NS(=O)(=O)c1ccc(N=Cc2cc3c(cc2[N+](=O)[O-])OCO3)cc1 | 64* | -2 | 0 | 1 | 56* | 9 | AlphaScreen DR=>6.5
CCC(Sc1nc2ncccc2[nH]1)C(=O)NCC1CCCO1 (configuration not stated) | 3 | 6 | 0 | -2 | · | ·
COc1ccc(NC(=S)NCC(C)C)c(OC)c1 | 65* | 7 | 0 | 0 | 12 | 14
Cc1cc(C)c(C#N)c(SC/C=C/CSc2nc(C)cc(C)c2C#N)n1 | -19 | -8 | 0 | -1 | · | ·
COc1cc(C(C)=O)ccc1OCCN1CCN(Cc2ccccc2)CC1 | 62* | 11 | 1 | -1 | 6 | 10
COC(=O)c1cnc(Nc2cc(Cl)ccc2OC)c2ccccc12 | 15 | 1 | 0 | -1 | · | ·
CCC(C)c1ccccc1OCCNCCOC (configuration not stated) | 46 | -2 | 0 | -2 | · | ·
CC(NCc1ccccc1)C1COc2ccccc2O1 (configuration not stated) | 58* | -7 | 0 | 0 | -4 | -5
COC(=N/C(=N/S(=O)(=O)c1ccccc1)c1ccccc1)SC | 11 | 0 | 0 | 2 | · | ·
Cc1ccc2c(c1)C(C)CC(C)(C)N2C(=O)CNCCN1CCOCC1 (configuration not stated) | 87* | -8 | 0 | 0 | 10 | 23
COC(=O)/C(CC(=O)C(C)(C)C)=N/NC(=O)c1cccc(Br)c1 | 8 | -27 | 0 | 2 | · | ·
COc1ccc(CN2CCN(Cc3ccc(OC)cc3OC)CC2)c(OC)c1 | 72* | -2 | 0 | -1 | 0 | 15
CCN1CCN(CCCOc2ccccc2F)CC1 | 33 | 1 | 0 | 0 | · | ·
C/C=C\C1=C(C(=O)O)N2C(=O)C(NC(=O)C(N)c3ccc(O)cc3)C2SC1 (configuration not stated) | 51* | -10 | 0 | -1 | 28* | 5 | AlphaScreen DR=>6.5
CCOc1ccc(NC(=O)CSc2nc3nc(C)c(Cc4ccccc4C)c(C)n3n2)cc1 | 5 | 5 | 0 | 1 | · | ·
C=CCc1ccccc1OCCCNCCCOC | 65* | 2 | 0 | 3 | 5 | 13
CC(=O)c1cccc(OCCCN2CCCCC2)c1 | 32 | 0 | 0 | 1 | · | ·
COc1ccc(-c2cncc(-c3cc(N4CCC(O)CC4)nc(-c4ccccc4)n3)c2)cc1 | 10 | -4 | 0 | 0 | · | ·
COc1ccc(-c2nc3c(NC4CCN(Cc5ccccc5)CC4)ncnc3n2C(C)C)cc1 | 0 | 14 | 0 | -1 | · | ·
O=C(c1cccc(F)c1)N1CCN(Cc2ccccc2[N+](=O)[O-])CC1 | 22 | 2 | 0 | -1 | · | ·
Cc1cc(OCCOCCN2CCNCC2)ccc1Cl | 68* | -22 | 1 | -2 | 74* | 19 | AlphaScreen DR=>6.5
